Screening results as filed in PubChem BioAssay.
Compounds with a hit are over-represented: about 2.7% of the library has one in this group of screens.
Tau fibril ThT: inhibitors of human tau fibril formation, thioflavin T binding; Potency, µM (top dose mostly 57.4 µM), actives largely listed as inhibitors; recombinant tau K18 P301L, heparin-induced fibrillization, ThT fluorescence; AID 1460; 270,000 tested, 2.1% active; also: nearly all actives have a fitted effect of over 55% in size
Target sequence (P10636 561-689 P618L limits assumed): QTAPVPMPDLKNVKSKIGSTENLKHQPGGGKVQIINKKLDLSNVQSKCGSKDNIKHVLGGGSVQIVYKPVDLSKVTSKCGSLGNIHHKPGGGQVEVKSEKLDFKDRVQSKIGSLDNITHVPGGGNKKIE
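Aggregation was driven by heparin (20 uM final) acting on recombinant tau […] bearing P301L in 100 mM sodium acetate pH 7; fibrils were detected with Thioflavin T.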
Coupling enz: counter-screen for Giardia aldolase inhibitors: coupling enzyme system | activity change, negative = inhibition, % at 58.2 µM, hits read low | coupling enzyme system counterscreen, AmpLite Red fluorescence | 290,000 tested, 0.67% active | AID 2472; in the data active = activity change below about -30%
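Counterscreen of the coupled detection system alone, without aldolase: glyceraldehyde-3-phosphate coupling enzymes plus AmpLite Red readout. Compounds at 57.5 uM final, 10 min RT preincubation, 20 min RT reaction, fluorescence 525/598 nm.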
Tau FP inhib: blocks human tau fibril formation measured by polarization; 280,000 tested, 0.39% active; P10636; K18 P301L tau heparin fibrillization, Alexa594 FP, 6 h; Potency, µM (doses to about 57.7 µM), most hits filed as inhibitors; also: nearly all actives have a fitted effect of over 55% in size
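Read-out: fluorescence polarization of Alexa 594-labeled tau (0.24 uM), 555 nm excitation, 632 nm emission. Mixtures held 15 uM unlabeled K18 P301L, compound and 20 uM heparin, pH 7 acetate buffer, incubated 6 hr at 37 C.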
Tau fluor counter: counter-screen for tau fibril formation inhibitors | Potency, µM (top dose mostly 57.7 µM) | AID 1463 | 280,000 tested, 0.93% active | tau K18 P301L Alexa594 fluorescence, heparin fibrillization; also: nearly all actives have a fitted effect of over 55% in size
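Human tau K18 P301L (15 uM unlabeled, 0.24 uM Alexa 594-labeled) in 100 mM sodium acetate pH 7 with 20 uM heparin, 6 hr at 37 C. ThT 30 uM added, 1 hr ambient; Alexa 594 FP and total fluorescence read at 555/632 nm.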
Each line names hits and unclear results; the compound was inactive in the other large screens; ! = not confirmed by another sample; [ ] = dose if it differs, or a comment. Unless noted, calls follow the shape of the dose curve; as a rule, active = well fitted curve in the direction sought with a large enough effect; inconclusive = small, poorly fitted or top-dose-only effect, or another doubt; inactive = no such curve, though single readings can be large; an effect the other way counts as inactive or inconclusive.

Cc1ccc2c(c1)/C(=C/c1ccccc1)C(=O)N2	none (no result: Tau fibril ThT, Tau FP inhib, Tau fluor counter)
CC1CCC2C(=O)N3C(CCC(C)[C@@H]3c3cccc(N4CCOCC4)c3)C(=O)N2C1c1cccc(N2CCOCC2)c1 (stereo partly drawn)	none
COc1ccc(CNc2nc(-c3ccc4c(c3)OCO4)nc3ccccc23)c(OC)c1	none (no result: Tau fibril ThT, Tau FP inhib, Tau fluor counter)
C=CCOC(=O)C1=C(C)NC(=O)NC1/C=C/c1ccccc1 (stereo not drawn)	none
Oc1ccc2ccccc2c1C=NC1CCCCC1	Tau fibril ThT 25µM, Tau FP inhib inconclusive, Tau fluor counter inconclusive
COC(=O)c1ccc([C@@H]2Nc3c(OC)ccc(C)c3[C@@H]3C=CC[C@@H]32)cc1	Tau fibril ThT 12.6µM, Tau FP inhib inconclusive, Tau fluor counter inconclusive (no result: Coupling enz)
COc1ccccc1CN1CCN(C2CCN(C(=O)NC(C)C)CC2)C(=O)C1=O	none (no result: Coupling enz)
CCOc1cccc(-c2cc(=O)[nH][nH]2)c1	Tau fibril ThT 3.5µM, Tau FP inhib inconclusive
Oc1c(C2=NCCNC(C(F)(F)F)=C2)ccc2ccccc12	Tau fibril ThT 6.3µM, Tau FP inhib inconclusive, Tau fluor counter inconclusive
Cn1c(NCc2c(O)ccc3ccccc23)nc2ccccc21	Tau fibril ThT inconclusive, Tau fluor counter 18µM[quencher]
S=C(NCCc1ccccc1)Nc1cccc2cnccc12	Tau fibril ThT inconclusive, Coupling enz -36
O=C(O)/C=C\C(=O)Nc1ccc(N2CCN(c3ccc(F)cc3)CC2)cc1	Tau fibril ThT 5.6µM, Tau fluor counter inconclusive
Cc1ccccc1NC(=O)Cn1nnc(C(=O)NCc2cccs2)c1N	none (no result: Coupling enz)
Nc1c(C(=O)c2ccc(Cl)cc2)sc2nsc(SCCN3CCOCC3)c12	Tau fibril ThT inconclusive, Tau fluor counter inconclusive
COc1ncc2ncc(=O)n(C[C@H]3CCCO3)c2n1	none (no result: Tau fibril ThT, Tau FP inhib, Tau fluor counter)
O=C(Oc1ccccc1C(=O)O)c1ccccc1O	none
O=C(O)CSc1cc(C(=O)c2cc(F)ccc2O)cn2c(=O)c3c(-c4ccccc4)csc3nc12	Tau fibril ThT 28.2µM
O=C(Nc1cc(Sc2ccccn2)cc([N+](=O)[O-])c1)c1cccc(Cl)c1	none
O=C1C=CC(O)(c2cc(=O)c3c(O)cc(O)cc3o2)C=C1	Tau fibril ThT 13µM, Tau FP inhib 11µM
COc1ccc(/C=C/C(=O)Nc2ccc3nc(N4CCCCC4)cc(C)c3c2)cc1OC	Tau fibril ThT 2.8µM, Tau FP inhib inconclusive, Tau fluor counter 7.9µM[quencher] (no result: Coupling enz)
CC(C)(C)c1ccc(C(=O)N2CC(=O)Nc3ccc(F)cc3C2c2ccc(F)cc2)cc1 (stereo not drawn)	none (no result: Coupling enz)
CN1CCc2c(sc3c2C(=O)NC(c2cn(Cc4ccccc4)c4ccccc24)N3)C1 (stereo not drawn)	Tau fibril ThT 18µM, Tau FP inhib inconclusive
Oc1ccc2c(c1)OC(c1ccc(O)c(O)c1)C(O)C2 (stereo not drawn)	Tau fibril ThT inconclusive
Cc1cc(=O)[nH]c(Nc2cccc(Cl)c2C)n1	none (no result: Tau fibril ThT, Tau FP inhib, Tau fluor counter)
CC(C)CCCCCCNC(=S)Nc1ccc(S(=O)(=O)N2CCOCC2)cc1	Tau FP inhib 25µM, Tau fluor counter inconclusive
CN(C)c1ccc(N=Cc2nc(-c3ccccc3)oc2O)cc1	Tau fibril ThT 2.2µM, Tau fluor counter inconclusive
Cc1ccc2nc(/C(C#N)=C\c3ccc(N4CCCCC4)c([N+](=O)[O-])c3)[nH]c2c1	Tau fibril ThT 3.16µM
CCCCCCCC/C=C\CCCCCCCC(=O)NCCc1ccc(O)c(O)c1	Tau fibril ThT inconclusive, Tau FP inhib inconclusive, Tau fluor counter 14µM![quencher]
Cc1cccc(N=N/C(=C\O)C(=O)c2ccc(Br)cc2)c1	Tau fibril ThT 22µM
O=C(Cn1cc(S(=O)(=O)Cc2ccc(F)cc2)c2ccccc21)NCc1ccccc1	none (no result: Coupling enz)
C=C(C)COc1ccc(-c2[nH]ncc2-c2ccccc2)c(O)c1	Tau fluor counter 18µM[quencher]
O=C(Nc1ccc(N2CCOCC2)c(Cl)c1)c1cc2ccccc2o1	Tau fibril ThT inconclusive, Coupling enz -33, Tau fluor counter inconclusive
Cc1ccc(/C=C2\NC(=S)NC2=O)cc1[N+](=O)[O-]	Tau fibril ThT inconclusive
CNC(=O)/C(C#N)=c1\s/c(=C/C(=O)OC)c(=O)n1-c1ccccc1	none
Cc1ccc(CNS(=O)(=O)c2ccc3[nH]c4c(c3c2)CCCCC4)cc1	Tau FP inhib inconclusive, Tau fluor counter inconclusive (no result: Coupling enz)
Clc1cccc(Cl)c1CNc1ccc(N2CCCC2)cc1	Tau fibril ThT 7.9µM, Tau FP inhib inconclusive, Tau fluor counter inconclusive
CCOc1c(O)ccc(/C=C2\SC(=S)NC2=O)c1[N+](=O)[O-]	Tau fibril ThT 10µM, Tau FP inhib inconclusive, Tau fluor counter inconclusive
Nc1c(C(=O)c2ccccc2)sc2nsc(SCCN3CCCC3)c12	Tau fibril ThT 16µM, Tau fluor counter inconclusive
O=C(CSc1ncc(-c2ccccc2)[nH]1)Nc1ccc(Cl)cc1	Tau fluor counter 14µM[quencher] (no result: Coupling enz)
N#CC1=C(S)N(c2ccccc2)C(c2ccco2)NC1=O (stereo not drawn)	none
O=C1NC(=S)N/C1=C/c1cc([N+](=O)[O-])ccc1O	Tau fibril ThT 15.8µM
Cc1ccc(F)cc1-c1ccc(C(=O)N=C(N)N)o1	none (no result: Tau fibril ThT, Tau FP inhib, Tau fluor counter)
CSc1nncc(/C(C)=N\Nc2ccccc2C)n1	Tau fibril ThT 0.891µM
CC(=O)N1CCN(c2ccc(NCc3ccc4c(c3)OCO4)cc2)CC1	Tau fibril ThT 16µM, Coupling enz -33, Tau FP inhib inconclusive, Tau fluor counter inconclusive
CCc1ccccc1NC(=O)Cn1nc(C)c2nn(-c3ccc(Cl)cc3)c(C)c2c1=O	none (no result: Coupling enz)
O=c1/c(=C/c2ccc(O)c([N+](=O)[O-])c2)sc2nc3ccccc3n12	Tau fibril ThT 2µM
Cc1ccc(Cl)cc1NC(=O)C1CCN(C(=O)c2cnn(-c3ccccc3)c2-n2cccc2)CC1	Tau fibril ThT inconclusive (no result: Coupling enz)
O=C(N/N=C\c1ccc(O)c([N+](=O)[O-])c1)C1COc2ccccc2O1 (stereo not drawn)	Tau fibril ThT 10µM, Tau FP inhib inconclusive
O=C(O)C1Nc2c(O)cc(Cl)c([N+](=O)[O-])c2C2C=CCC12 (stereo not drawn)	Tau fibril ThT 7.9µM, Tau FP inhib 14µM, Tau fluor counter 7.1µM[quencher]
O=C(O)c1cccnc1Cl	none
COc1ccc(NC(=O)/C(Cl)=C(/Cl)S(=O)(=O)Cc2ccc(C)cc2)cn1	Tau fibril ThT 8.9µM, Tau FP inhib inconclusive
CC1=C(/C=C/C(C)=C/C=C/C(C)=C/C(=O)Nc2ccc(O)cc2)C(C)(C)CCC1	Tau fibril ThT 16µM, Tau fluor counter 11µM[quencher]
CC(=O)Oc1ccc2c(c1OC(C)=O)OCC1(O)Cc3c(cc(OC(C)=O)c(OC(C)=O)c3OC(C)=O)C21 (stereo not drawn)	Tau fibril ThT inconclusive, Tau fluor counter inconclusive
CSc1nncc(/C(C)=N/O)n1	none
CN(C)S(=O)(=O)c1ccc(NC(=O)Cc2ccc(S(=O)(=O)N3CCOCC3)s2)cc1	none
